# Assay results published in the supplement of paper PMC7595190.
# Structures can show the parent of a compound that is named as a salt. Values without a mark were called inactive.
# What was measured:
# Test in all cases: CellTox Green cytotoxicity fluorescence relative to DMSO vehicle (fold of vehicle RFU); higher = more cell death (loss of membrane integrity), active = 2 or more
# [1] = system: CMK
# In short: (§1)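 MV4-11, CMK and Kasumi-1 cells were plated in 96-well black optical-bottom plates at 4.0 × 10^4 cells per well, and CellTox Green reagent was added at the time of seeding. Single compounds from the Selleckchem apoptosis library were diluted in DMSO and added at final concentrations of 0.01, 0.1 and 1 µM, with 0.1% DMSO as vehicle. Plates were kept at 37 °C and 5% CO2 and read at 24, 48 and 72 h (Ex 485 nm, Em 520 nm). Cytotoxicity reflects loss of membrane integrity and is given as fluorescence relative to the DMSO vehicle, expressed as fold.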
# [2] = system: Kasumi-1
# In short: as §1
# [3] = system: MV4-11
# In short: as §1
SMILES,"CellTox Green cytotoxicity fluorescence ([1]; 0.01 µM, 24 h)","CellTox Green cytotoxicity fluorescence ([1]; 0.01 µM, 48 h)","CellTox Green cytotoxicity fluorescence ([1]; 0.01 µM, 72 h)","CellTox Green cytotoxicity fluorescence ([1]; 0.1 µM, 24 h)","CellTox Green cytotoxicity fluorescence ([1]; 0.1 µM, 48 h)","CellTox Green cytotoxicity fluorescence ([1]; 1 µM, 24 h)","CellTox Green cytotoxicity fluorescence ([1]; 1 µM, 48 h)","CellTox Green cytotoxicity fluorescence ([1]; 1 µM, 72 h)","CellTox Green cytotoxicity fluorescence ([2]; 0.01 µM, 24 h)","CellTox Green cytotoxicity fluorescence ([2]; 0.01 µM, 48 h)","CellTox Green cytotoxicity fluorescence ([2]; 0.01 µM, 72 h)","CellTox Green cytotoxicity fluorescence ([2]; 0.1 µM, 24 h)","CellTox Green cytotoxicity fluorescence ([2]; 0.1 µM, 48 h)","CellTox Green cytotoxicity fluorescence ([2]; 0.1 µM, 72 h)","CellTox Green cytotoxicity fluorescence ([2]; 1 µM, 24 h)","CellTox Green cytotoxicity fluorescence ([2]; 1 µM, 48 h)","CellTox Green cytotoxicity fluorescence ([2]; 1 µM, 72 h)","CellTox Green cytotoxicity fluorescence ([1]; 0.1 µM, 72 h)","CellTox Green cytotoxicity fluorescence ([3]; 0.01 µM, 24 h)","CellTox Green cytotoxicity fluorescence ([3]; 0.01 µM, 48 h)","CellTox Green cytotoxicity fluorescence ([3]; 0.01 µM, 72 h)","CellTox Green cytotoxicity fluorescence ([3]; 0.1 µM, 24 h)","CellTox Green cytotoxicity fluorescence ([3]; 0.1 µM, 48 h)","CellTox Green cytotoxicity fluorescence ([3]; 0.1 µM, 72 h)","CellTox Green cytotoxicity fluorescence ([3]; 1 µM, 24 h)","CellTox Green cytotoxicity fluorescence ([3]; 1 µM, 48 h)","CellTox Green cytotoxicity fluorescence ([3]; 1 µM, 72 h)"
COc1c/c(=C2\C=c3ccccc3=N2)[nH]/c1=C\c1[nH]c(C)cc1C [Obatoclax Mesylate],0.914,0.907,0.894,0.921,0.88,1.01,1,0.819,0.975,0.917,0.921,0.977,1.01,1.05,1.17,1.31,1.42,–,–,–,–,–,–,–,–,–,–
CC(=O)N1c2ccc(-c3ccc(C(=O)O)cc3)cc2[C@H](Nc2ccc(Cl)cc2)C[C@@H]1C,0.995,1.1,0.996,1.2,1.71,1.33,1.93,1.57,0.959,0.98,1.03,1.06,1.36,1.49,1.09,1.66,1.92,1.37,0.931,0.997,1.17,0.975,1.43,2.03 (active),1.09,1.87,2.28 (active)
COc1nc(OCc2cccc(-c3ccccc3)c2C)ccc1CNCCNC(C)=O [PD-1/PD-L1 inhibitor 2],1.01,0.96,0.968,0.99,0.951,0.99,0.983,0.956,1,0.98,0.994,0.997,1.02,1.01,0.978,1,0.999,0.928,1.02,0.96,1,0.984,0.959,0.944,0.985,1,1.01
Cc1cccc(CC(=O)N2CCc3c2ccc(-c2cn(C)c4ncnc(N)c24)c3F)n1,0.981,0.975,0.966,1,0.997,1,1.05,0.907,1.03,1.02,1.02,1.01,1.02,1.04,1.03,1.03,1.04,1,1.04,1.04,1.06,1.02,1.01,1.02,1.03,1.03,1.04
CCS(=O)(=O)N1CCN(c2ccc(Nc3ncc(C(N)=O)c(NC4CC4)n3)cc2)CC1 [Cerdulatinib],0.961,0.986,0.983,0.961,1.07,1.13,1.64,1.34,0.959,0.983,1.01,0.98,1.06,1.07,0.928,1.08,1.15,0.888,0.937,0.94,0.941,0.942,0.965,0.965,0.949,1.07,1.11
Nc1nc(F)nc2c1ncn2[C@@H]1O[C@H](CO)[C@@H](O)[C@@H]1O [Fludarabine],1,1,1,0.981,0.982,0.976,0.961,0.907,0.951,0.991,0.986,0.99,0.99,0.984,1.02,1.01,1.03,0.939,0.938,0.968,0.976,0.992,0.985,0.98,0.994,0.984,1.01
CCO[C@@H]1OC(=O)C[C@@H]1NC(=O)[C@@H]1CCCN1C(=O)[C@@H](NC(=O)c1ccc(N)c(Cl)c1)C(C)(C)C,0.989,0.988,1,0.971,0.981,0.96,0.975,1.03,0.954,0.953,0.948,0.98,0.961,0.948,0.997,1.02,1.03,0.995,0.972,0.981,0.987,0.995,0.989,0.996,1,1,1.01
O=C1NC(=NCc2cccs2)S/C1=C\c1ccc2ncccc2c1,1.02,1.04,1.07,0.996,1,1.03,1.09,1.08,0.99,0.991,0.96,1.01,1.04,1,1.02,1.01,1.01,0.991,0.976,0.968,0.981,0.997,0.979,0.955,1.05,1.12,1.15
